The nature of the assay: qHTS profiling of inhibitors of Plasmodium falciparum (HB3) proliferation (acoustic dispense). The note with it: P. falciparum HB3 in erythrocytes, SYBR Green, 72 h; at 49.8 µM (top of the series) unless noted. A general note: Quantitative high-throughput screening tests each substance at several concentrations.

Regarding `C[C@H](Cn1cnc2c(N)ncnc21)OCP(=O)(O)O`, the activity (normalised, proliferation) was determined as 92.2%.

As to `CS(=O)(=O)CCNCc1ccc(-c2ccc3ncnc(Nc4ccc(OCc5cccc(F)c5)c(Cl)c4)c3c2)o1`, the activity (normalised, proliferation) was 7.39%.

Take `COc1ncnc(NS(=O)(=O)c2ccc(N)cc2)c1OC`: the activity (normalised, proliferation) was found to be 102%.

Consider `CCCCN(CCCC)CCC(O)c1cc2c(Cl)cc(Cl)cc2c2cc(C(F)(F)F)ccc12` (configuration not stated), for which the activity (normalised, proliferation) is -0.0223% [at 23.2 µM].

`Cc1cn[nH]c1`: the activity (normalised, proliferation) is 39.3%.

Consider `CC[C@H]1OC(=O)[C@H](C)[C@@H](O[C@H]2C[C@@](C)(OC)[C@@H](O)[C@H](C)O2)[C@H](C)[C@@H](O[C@@H]2O[C@H](C)C[C@H](N(C)C)[C@@H]2O)[C@](C)(O)C[C@@H](C)CN(C)[C@H](C)[C@@H](O)[C@]1(C)O`, for which the activity (normalised, proliferation) was -0.367%.

Take `C[C@H]1[C@@H](OC(=O)CCC(=O)O)O[C@@H]2O[C@@]3(C)CC[C@@H]4[C@H](C)CC[C@@H]1[C@@]24OO3`: the activity (normalised, proliferation) was -0.479%.

Turning to `CC[C@H]1OC(=O)[C@H](C)C(=O)[C@H](C)[C@@H](O[C@H]2O[C@H](C)C[C@H](N(C)C)[C@@H]2O)[C@](C)(OC)C[C@@H](C)C(=O)[C@H](C)[C@H]2N(CCCCn3cnc(-c4cccnc4)c3)C(=O)O[C@]12C`, the activity (normalised, proliferation) stood at 5.95%.

For `O=C(Nc1cn[nH]c1-c1nc2ccc(CN3CCOCC3)cc2[nH]1)NC1CC1`, the activity (normalised, proliferation) is 1.76%.

Take `COc1cc2nc(N3CCCN(C)CC3)nc(NC3CCN(Cc4ccccc4)CC3)c2cc1OC`: the activity (normalised, proliferation) is -1.22%.

As for `CN(C)c1ccc(C(=C2C=CC(=[N+](C)C)C=C2)c2ccc(N(C)C)cc2)cc1`, the activity (normalised, proliferation) is 108%.

For the compound `COC1=C2C[C@@H](C)C[C@H](OC)[C@@H](O)[C@@H](C)C=C(C)[C@H](OC(N)=O)[C@@H](OC)C=CC=C(C)C(=O)NC(=CC1=O)C2=O`, the activity (normalised, proliferation) was -2.24%.

(Values after PubChem BioAssay AID743366 (National Center for Advancing Translational Sciences (NCATS), 2014).)
